Measured values: PubChem BioAssay (NCATS)
Where “and” joins values, the source holds several entries; their conditions need not be identical. Identical values can stand only once. Records with an inconclusive call do not appear. A number with no mark means an inactive call. Calls of active or inactive are those of the source. Unless noted, calls follow the shape of the full dose curve.

Experiments:
[1] = target: Cytochrome P450 1A2 (Homo sapiens) (UniProt P05177); test: p450-cyp1a2 (AID 410); also: potency is read from the fitted curve at half-maximal effect
Sequence of Cytochrome P450 1A2 (Homo sapiens) (P05177 whole entry, looked up): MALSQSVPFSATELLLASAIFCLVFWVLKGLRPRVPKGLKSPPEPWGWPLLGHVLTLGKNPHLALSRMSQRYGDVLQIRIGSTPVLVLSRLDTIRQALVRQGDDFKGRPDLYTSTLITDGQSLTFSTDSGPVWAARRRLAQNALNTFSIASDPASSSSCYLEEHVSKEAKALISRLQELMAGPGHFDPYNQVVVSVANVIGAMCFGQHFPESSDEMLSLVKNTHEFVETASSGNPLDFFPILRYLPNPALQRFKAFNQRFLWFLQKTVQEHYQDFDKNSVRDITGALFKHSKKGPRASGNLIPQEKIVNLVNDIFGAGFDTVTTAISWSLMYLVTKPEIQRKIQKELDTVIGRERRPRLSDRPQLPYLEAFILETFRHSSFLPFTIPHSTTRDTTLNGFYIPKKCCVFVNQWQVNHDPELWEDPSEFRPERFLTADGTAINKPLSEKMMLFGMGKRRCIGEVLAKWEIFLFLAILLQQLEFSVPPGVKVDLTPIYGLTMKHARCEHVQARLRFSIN
Summary of the method: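 Luminescent readout of luciferin formed from Luciferin-ME by human CYP1A2; data normalized against complete inhibition by 57 uM furafylline. Enzyme 20nM, substrate 100uM at Km, 100mM KPO4 buffer, 60 min reaction at room temperature.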

[2] = Cell Viability - BJ (AID 421); details: BJ fibroblast viability, qHTS;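 also: potency is read from the fitted curve at half-maximal effect; cells exposed to compound for 40 hours at 37 °C before readout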
Description: NIH Chemical Genomics Center [NCGC]
NIH Molecular Libraries Screening Centers Network [MLSCN]
National Institutes of Environmental Health Sciences [NIEHS]
National Toxicology Program [NTP]
We have developed a 1536-well cell-based assay for quantitative high throughput screening (qHTS) against a number of cell lines to determine in vitro cytotoxicity of small molecules. This particular assay uses the BJ cell line from ATCC which is derived from normal human foreskin fibroblasts.
NCGC Assay Protocol Summary:
The CellTiter-Glo luminescent cell viability assay (Promega) is a homogeneous method to measure the number of viable cells in culture. The end point readout of this assay is based on quantitation of intracellular ATP, an indicator of metabolic activity, using the luciferase reaction. Luciferase catalyzes the oxidation of beetle Luciferin to oxyluciferin and light in the presence of ATP. The luminescent signal is proportional to amount of ATP present.
Using the CellTiter-Glo luminescent cell viability assay, the amount of cellular ATP was measured in the BJ cell line with complete culture medium following compound treatment for 40 hours. The assay was performed in opaque white Kalypsys 1536-well plates. In the screen, tamoxifen and doxorubicin were used as positive controls. Library compounds were measured for their ability to cause acute toxicity in the cell line, as reflected by a decrease in intracellular ATP levels, in a concentration-dependent manner. Data were normalized to the controls for basal activity (DMSO only) and 100% inhibition (100 uM tamoxifen). AC50 values were determined from concentration-response data modeled with the standard Hill equation.
qHTS protocol fo CellTiter Glo BJ cellular assay
[Step] [Parameter] [Value] [Description]
1. Reagent; 5 uL; 1500 BJ cells/well
2. Time; 5 hr; 37 °C incubation
4. Controls; 23 nL; Tamoxifen 0.34 uM to 100 uM & Doxorubicin 0.02 nM to 100 uM
5. Time; 40 hr; 37 °C incubation
6. Reagent; 5 uL; CellTiter Glo reagent
7. Time; 20 min; Room Temperature
8. Detection; Luminescence; Viewlux plate reader
Keywords: cell viability, cytotoxicity, BJ cell line, luminescence, NTPHTS, NTPHTS_NCGC, NIEHS, EPA, DSSTox, MLSMR, MLSCN, NIH Roadmap, qHTS, NCGC

[3] = Cell Viability - Jurkat (AID 426;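 active = dose-dependent loss of cell ATP signal giving a full or clear fitted curve, ranked by lower potency value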;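 also: potency is read from the fitted curve at half-maximal effect; cells exposed to compound for 40 hours at 37 °C before ATP read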); details: qHTS
Summary of the method: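 qHTS, 1536-well; Jurkat E6-1, 5000 cells/well, complete medium; cpd 40 hr, 37 °C; CellTiter-Glo 20 min RT; luminescence. AC50 by Hill fit.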

[4] = Cell Viability - Hek293 (AID 427;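 active = compounds whose dose-response curve shows a full or clear partial loss of cell viability, called from curve shape rather than a numeric limit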;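 also: potency is read from the fitted curve at half-maximal effect; cells exposed to compound for 40 hours at 37 °C before reading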); details: qHTS
Summary of the method: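 qHTS, human embryonic kidney (adenovirus-transformed) cells; 40 hr cpd, 37 °C; CellTiter-Glo ATP luminescence. Norm: DMSO = 0, 100 uM tamoxifen = 100% inhibition. Hill-fit AC50.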

[5] = Cell Viability - HepG2 (AID 433); details: qHTS;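 also: potency is read from the fitted curve at half-maximal effect; potency for ATP loss meaning cytotoxicity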
Summary of the method: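 HepG2 cells, 1500 per well, treated 40 hr at 37 °C in complete medium; viability from intracellular ATP by CellTiter-Glo luminescence. Normalized to DMSO and 100 uM tamoxifen; AC50 from Hill fit of qHTS concentration-response.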

[6] = Cell Viability - MRC5 (AID 434); details: MRC5 lung fibroblast viability, qHTS;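 also: potency is read from the fitted curve at half-maximal effect; cells exposed to compound for 40 hours at 37 °C; potency reflects cytotoxicity seen as loss of intracellular ATP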
Summary of the method: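 qHTS cytotoxicity in human lung fibroblast MRC5 cells; 40 hr treatment, 37 °C; cellular ATP by luciferase luminescence; DMSO = 0%, 100 uM tamoxifen = 100% inhibition; Hill-fit AC50.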

[7] = Cell Viability - SK-N-SH (AID 435); details: SK-N-SH neuroblastoma cell viability qHTS;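 also: potency is read from the fitted curve at half-maximal effect; compound exposure lasted 40 h at 37 °C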
Summary of the method: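 SK-N-SH neuroblastoma cells (1500/well) treated 40 h at 37 °C in complete medium; viability read as cellular ATP by CellTiter-Glo luminescence. Normalized to DMSO and 100 uM tamoxifen; AC50 from Hill fits of qHTS concentration-response.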

[8] = AP1 Signaling Pathway (AID 357; active = well fitted curve in either direction with a large enough effect, not every such curve was filed as active;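 also: ME-180 reporter cells stimulated with EGF at its EC50 level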)
Summary of the method: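 Read-out was the 460nm/530nm emission ratio (excitation 405nm) after CCF4 loading for 2.5 hours at room temperature. Cells carried an AP-1-driven beta-lactamase reporter, were stimulated with EC50 EGF plus compound for 5 hours, and AC50 values came from titrations.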

[9] = NFAT Signaling Pathway (AID 444; active = well fitted curve in either direction with a large enough effect, not every such curve was filed as active;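 also: carbachol stimulus at about its EC50 of 1 µM final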)
Summary of the method: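 Read-out: CCF4 FRET ratio (460 nm/530 nm) after 1 h RT dye loading, used for %activity and AC50 from titration series. Cells: Jurkat NFAT-β-lactamase/M1 line, treated with compound plus 1 uM carbachol for 5 h, 37 °C.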

In the case of COc1ccc2[nH]c(=O)c3c(c2c1)OC(C)(C)C=C3, the Potency [1] is reported as 0.316 µM (active).
For CC(=O)C1=C(O)C=C2Oc3c(C(C)=O)c(O)c(C)c(O)c3[C@]2(C)C1=O, the Potency [1] was 2 µM (active).
With CCCCCCCCCC(=O)O the Potency [2] was > 92 µM, the Potency [3] was > 92 µM and the Potency [4] was > 92 µM. For the same compound, the Potency [5] was > 92 µM, the Potency [6] was > 92 µM and the Potency [7] was > 92 µM.
In the case of CCc1ccccc1OC[C@@H](O)CN[C@H]1CCCc2ccccc21, the Potency [1] is reported as 12.6 µM (active).
In the case of O=C(O)CC(O)(CC(=O)O)C(=O)O, the Potency [2] is reported as > 92 µM, the Potency [3] is reported as 58 µM (active) and the Potency [4] is reported as > 92 µM. For the same compound, the Potency [5] was > 92 µM, the Potency [6] was > 92 µM and the Potency [7] was > 92 µM.
With C=Cc1ccccc1 the Potency [2] was > 92 µM, the Potency [3] was > 92 µM and the Potency [4] was > 92 µM. For the same compound, the Potency [5] was > 92 µM, the Potency [6] was > 92 µM and the Potency [7] was > 92 µM.
With NCCCC(=O)O the outcome [8] was “inactive”, the Potency [1] was “inactive” and the outcome [9] was “inactive”.
In the case of COC1=CC(=O)C[C@@H](C)[C@@]12Oc1c(Cl)c(OC)cc(OC)c1C2=O, the Potency [1] is reported as “inactive”.
In the case of Cc1ccc(OC[C@H](O)[C@H](C)NC(C)C)c2c1CCC2, the outcome [8] is reported as “inactive”, the Potency [1] is reported as 1.58 µM (active) and 398 nM (active) and the outcome [9] is reported as “inactive”.
With CN(C)Cc1ccccc1 the Potency [2] was > 92 µM, the Potency [3] was > 92 µM and the Potency [4] was > 92 µM. For the same compound, the Potency [5] was > 92 µM, the Potency [6] was > 92 µM and the Potency [7] was > 92 µM.
For CC(C)CCNC(=O)[C@H](CC(C)C)NC(=O)[C@H]1O[C@@H]1C(=O)O, the outcome [8] was “inactive” and the outcome [9] was “inactive”.
